Pf Dd2 inh = qHTS Primary assay for Inhibitors of Plasmodium falciparum Dd2 growth in vitro; 4.3% of 120,000 active; P. falciparum Dd2 growth, SYBR Green, 72 h; AID 1347417, 2020; Potency, µM (series often up to 28.9 µM), for the others: at the top dose activity, negative = inhibition, hits mostly inhibitors; active = well fitted inhibition curve with a large enough effect;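 note: plate controls were DMSO vehicle for no effect and reference drug for full effect; nearly all actives have a fitted effect of over 65% in size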
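Infected erythrocytes (Dd2, 0.3% parasitemia, 2.5% hematocrit final) are added to compound in RPMI-1640/Albumax II medium, grown 72 h at 37C in low oxygen, then lysed with saponin/Triton-X containing SYBR Green and read by fluorescence.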
* hit, by the source's call; i = inactive; [ ] = another dose, or the depositor's remark. Many of the other results were omitted from the sample, so hits are more common in it than they were. Potency is the fitted concentration of half-maximal effect.

SMILES	Pf Dd2 inh
O=c1[nH]c(C2CCCN(CC3CCCC3)C2)nc2ccc(F)cc12 (stereo not given)	2.2µM*
Cc1ccncc1C(=O)N1CCC(N2CC(OCC3CC3)C23CCCCC3)CC1 (stereo not given)	-18%
COc1ccc(-c2ccc3ncc(Nc4ccnc(N5CCOCC5)c4)n3n2)cc1OC	-1%[44.1 µM]
CC(=O)Nc1ccccc1-c1nc2ccccc2n(C(C)C(=O)c2ccc(C)c(C)c2)c1=O (stereo not given)	-11%
C=CCn1cc2c3c(cccc31)[C@H](CC(C)C)N[C@H](C(=O)NCCN(C)C)C2	-3%[44.1 µM]
Cc1ccc([S+](=O)([O-])N2CCC(N3CCCCCC3=O)CC2)cc1	1%
COC[C@@H]1CN(c2ncccn2)C[C@H]1C(=O)N(C)Cc1ccco1	-7%
COc1ccc(C2Cn3nnc(C(=O)N4CCC(C(=O)NC5CCCCC5)CC4)c3CO2)cc1 (stereo not given)	26%
OCC1(CN2CCCC2)CCN(Cc2ccc(Cl)cc2F)CC1	i
COc1ccc(Nc2cc3c(cn2)CN(CCc2ccccc2)CCN3)cc1OC	10µM*
COc1ccc(N2CCN(C(=O)CSc3nc4ccccc4nc3Cc3ccc(Cl)cc3)CC2)cc1	i
COC(=O)[C@@H]1Cc2ncn(Cc3ccccc3)c2CN1S(=O)(=O)c1cccs1	i
CN(Cc1cccnc1)c1nc2c(c(=O)[nH]1)CCN(Cc1ccc(Cl)cc1)CC2	-10%[5.79 µM]
CC(C)C(=O)Nc1ccc(C2(C(=O)N3CCN(c4ccccc4)CC3)CCCCC2)cc1	7.9µM*
CC1(CCCCN2CCOCC2)COc2ccc(C(=O)NCc3ccco3)cc2N1 (stereo not given)	-13%[44.1 µM]
Cc1cccc(C(=O)Nc2c(-c3ccccc3)nc3cc(C)ccn23)c1	-4%
COc1cc2c(C(=O)N3CCN(c4ccc(C)cc4)C(C)C3)cn(CC(C)C)c(=O)c2cc1OC (stereo not given)	8.9µM*
CC(=O)NC1(C)CCN(Cc2cnc(-c3ccccc3)s2)CC1	-8%[44.1 µM]
Cc1ccc(S(=O)(=O)c2nnn3c2nc(N2CCC(C(N)=O)CC2)c2cc(Cl)ccc23)cc1C	-16%
Cc1ncsc1C(=O)N1CC(COc2ccccc2)C2(C1)CN(c1ccccc1)C2 (stereo not given)	i
O=C(NCc1cccnc1)C1=NOC2CN(C(=O)Nc3cccnc3)CC12 (stereo not given)	13%
COc1ccc(C(=O)N2CCOCCNC(=O)[C@H]3CCCC[C@H]32)c(OC)n1	i
O=C(c1ccc(F)cc1Cl)N1CCC(n2cc(-c3nc(C4CC4)no3)nn2)C1 (stereo not given)	50%
COc1ccc(CN2C(=O)[C@@H]3C[C@@H](CN3C(C)C)Oc3ccccc32)cc1	26%[44.1 µM]
Cc1cnc(C(=O)N2CCC(C3CCN(S(C)(=O)=O)CC3)C2)cn1 (stereo not given)	11%
SMILES	Pf Dd2 inh
COc1cc(CNCc2ccccc2C)ccc1OCC(O)CN1CCC(O)CC1 (stereo not given)	-6%
COc1ccc(C[C@H](NC(=O)C2=C[C@@H](NC(=O)c3cccc(F)c3)[C@@H](O)[C@H](O)C2)C(N)=O)cc1	-6%
O=C(CN1C(=O)NC(c2ccc(Cl)cc2)C2=C1COC2=O)NCCc1ccc(Cl)cc1 (stereo not given)	-23%
COCC(=O)NC[C@@H]1C=C(C)[C@H](CC(=O)N2CCCC2)C[C@H]1C(C)C	-22%[44.1 µM]
COc1ccccc1N1CCN(C2CCCN(Cc3nc(C(N)=O)no3)C2)CC1 (stereo not given)	-21%
CN1Cc2ncnc(NCC3CC3)c2CN(c2ccccc2)C1=O	1%[44.1 µM]
COc1ccc(C(C)=O)cc1CSc1nc(NCCc2ccccc2)c2ccccc2n1	11µM*
O=C(CCCn1c(=O)[nH]c2ccccc2c1=O)N1CCN(c2ccccc2)CC1	10µM*
CCc1ccccc1NC(=O)N1CCC2(CC1)C(=O)N(CC(=O)NC(C)C)CN2c1ccccc1	0%
Cc1ccc(Cn2ccnc2SCC(=O)NCc2ccccc2)cc1	i
O=C(c1n[nH]c2ccccc12)N1CCC2(CC1)CC(N1CCCCC1)CCO2 (stereo not given)	-1%
Cc1cnc(C(=O)NC2C[C@H]3CC[C@@H](C2)N3C(=O)c2cc(F)ccc2F)cn1 (stereo not given in full)	-10%
CC(C)C[C@H](CO)NC(=O)C[C@@H]1c2nc(NC(=O)C(C)(C)C)sc2C[C@@H]2[C@](C)(CO)[C@H](O)CC[C@]21C	8.9µM*
CCC(COC)NC(=O)c1ccccc1OC1CCN(C(=O)COC)CC1 (stereo not given)	-6%
Cc1ccccc1CNC(=O)c1ccc(-n2c(C)cc3c2CCCC3)cc1	10µM*
CC[C@H]1CN(S(=O)(=O)c2ccc(OC)cc2)CC[C@H]1CC(=O)NCCN1CCOCC1	-8%
CC(C)(C)c1ccc(C(=O)N2CCCC(c3nc4c(nnn4Cc4cccc(F)c4)c(=O)[nH]3)C2)cc1 (stereo not given)	1.6µM*
COc1ccc(-n2nc3c(N4CCCC(C(=O)NCc5ccccc5C)C4)nnc(C)c3c2C)cc1 (stereo not given)	-6%
COc1ccc(CNc2oc(COc3cccc(C)c3)nc2C#N)cc1	0%
Cc1cccc(Cn2nnc3c(=O)[nH]c(C4CCN(C(=O)c5ccccc5F)CC4)nc32)c1	-18%
CC(C)NC(=O)C1(c2ccc(NC(=O)C(C)C)cc2)CCCCC1	5%

Bioassay records: PubChem, National Center for Advancing Translational Sciences (NCATS)
